# In PubChem BioAssay (EPA / NIEHS):
# Results filed as inconclusive are left out. Calls of active or inactive are those of the source. The calls were made as follows, unless noted: active = hit-call score of the fitted dose curve at least 0.9, where 1 is the maximum; inactive = score below 0.9.
# Experiments:
# [1] = CCTE_Harrill_HTTr_Viability_PRF_DMEM_6hr: (Pilot) CCTE's 6-hour Cell Viability Assessment for the High-Throughput Transcriptomics (HTTr) Platform, in MCF-7 cells cultured phenol red-free DMEM + 10% charcoal-stripped fetal bovine serum, Harrill Lab (AID 2283976)
# Source text: (§1) This is a cell-based assay that evaluates cell viability using high content imaging to evaluate membrane integrity using propidium iodide dye exclusion in a 384 well format.One of seven assay components measured from the CCTE_Harrill_HTTr_Viability assay. This was part of a pilot experiment. This is a cell-based assay that evaluates cell viability in MCF-7 cells cultured in phenol red-free DMEM + 10% charcoal-stripped fetal bovine serum. High content imaging is used to evaluate membrane integrity using propidium iodide dye exclusion. Measurements are taken at 6 hours after chemical dosing in 384-well format.The assay component endpoint CCTE_Harrill_HTTr_Viability_PRF_DMEM_6hr was analyzed with bidirectional fitting relation to DMSO as the negative control and baseline of activity. Using a type of viability reporter to understand changes in cytotoxicity, gain-of-signal activity can be used to evaluate membrane integrity using propidium iodide dye exclusion. To generalize the intended target to other relatable targets, this assay endpoint is annotated to cell cycle, where the subfamily is cytotoxicity.
# Chemicals were tested in MCF7 cells in an eight point dilution series with a six hour exposure duration.
# [2] = CCTE_Harrill_HTTr_Viability_PRF_DMEM_12hr: (Pilot) CCTE's 12-hour Cell Viability Assessment for the High-Throughput Transcriptomics (HTTr) Platform, in MCF-7 cells cultured in phenol red-free DMEM + 10% charcoal-stripped fetal bovine serum, Harrill Lab (AID 2283977)
# Source text: as §1, with “12” for “6”, “CCTE_Harrill_HTTr_Viability_PRF_DMEM_12hr” for “CCTE_Harrill_HTTr_Viability_PRF_DMEM_6hr”
# Chemicals were tested in MCF7 cells in an eight point dilution series with a twelve hour exposure duration.
# [3] = CCTE_Harrill_HTTr_Viability_PRF_DMEM_24hr: (Pilot) CCTE's 24-hour Cell Viability Assessment for the High-Throughput Transcriptomics (HTTr) Platform, in MCF-7 cells cultured in phenol red-free DMEM + 10% charcoal-stripped fetal bovine serum, Harrill Lab (AID 2283980)
# Outline: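 Propidium iodide exclusion imaged at 24 h after dosing scores viability; cells were MCF-7 grown in phenol red-free DMEM plus 10% charcoal-stripped serum, tested in eight concentrations, fitted in both directions against DMSO.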
# [4] = CCTE_Harrill_HTTr_Apoptosis_DMEM_6hr: (Pilot) CCTE's 6-hour Apoptosis Assessment for the High-Throughput Transcriptomics (HTTr) Platform, in MCF-7 cells cultured in DMEM + 10% fetal bovine serum, Harrill Lab (AID 2283981)
# Outline: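 MCF-7 cells grown in DMEM + 10% FBS were exposed for 6 hours to an eight-point dilution series. CellEvent Caspase 3/7 Green signal was imaged; activity fitted bidirectionally against DMSO.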
# [5] = CCTE_Harrill_HTTr_Apoptosis_DMEM_12hr: (Pilot) CCTE's 12-hour Apoptosis Assessment for the High-Throughput Transcriptomics (HTTr) Platform, in MCF-7 cells cultured in DMEM + 10% fetal bovine serum, Harrill Lab (AID 2283982)
# Outline: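 Caspase-3/7 activity was measured by high-content imaging (CellEvent Caspase 3/7 Green) after a 12-hour exposure of MCF-7 cells grown in DMEM with 10% FBS. Eight-point concentration series, fitted bidirectionally against vehicle.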
# [6] = CCTE_Harrill_HTTr_Apoptosis_DMEM_24hr: (Pilot) CCTE's 24-hour Apoptosis Assessment for the High-Throughput Transcriptomics (HTTr) Platform, in MCF-7 cells cultured in DMEM + 10% fetal bovine serum, Harrill Lab (AID 2283983)
# Source text: This is a cell-based assay that evaluates apoptosis using high content imaging to evaluate activation of caspase-3/7 using the CellEvent Caspase 3/7 Green detection reagent in 384-well format.One of seven assay components measured from the CCTE_Harrill_HTTr_Apoptosis assay. This was part of a pilot experiment. This is a cell-based assay that evaluates apoptosis in MCF-7 cells cultured in DMEM + 10% fetal bovine serum. High content imaging is used to evaluate activation of caspase-3/7 using the CellEvent Caspase 3/7 Green detection reagent. Measurements are taken at 24 hours after chemical dosing in 384-well format.The assay component endpoint CCTE_Harrill_HTTr_Apoptosis_DMEM_24hr was analyzed with bidirectional fitting relation to DMSO as the negative control and baseline of activity. Using a type of viability reporter, gain-of-signal activity can be used to evaluate activation of caspase-3/7 using the CellEvent Caspase 3/7 Green detection reagent to understand changes in apoptosis. To generalize the intended target to other relatable targets, this assay endpoint is annotated to cell cycle, where the subfamily is apoptosis.
# (§2) Chemicals were tested in MCF7 cells in an eight point dilution series with a twenty-four hour exposure duration.
# [7] = CCTE_Harrill_HTTr_Apoptosis_PRF_DMEM_6hr: (Pilot) CCTE's 6-hour Apoptosis Assessment for the High-Throughput Transcriptomics (HTTr) Platform, in MCF-7 cells cultured phenol red-free DMEM + 10% charcoal-stripped fetal bovine serum, Harrill Lab (AID 2283984)
# Outline: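 Caspase-3/7 activity (CellEvent Green) read by high-content imaging 6 h after dosing, eight concentrations. Cells: MCF-7, phenol red-free DMEM with 10% charcoal-stripped serum. Curves fit both directions against DMSO.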
# [8] = CCTE_Harrill_HTTr_Apoptosis_PRF_DMEM_24hr: (Pilot) CCTE's 24-hour Apoptosis Assessment for the High-Throughput Transcriptomics (HTTr) Platform, in MCF-7 cells cultured in phenol red-free DMEM + 10% charcoal-stripped fetal bovine serum, Harrill Lab (AID 2283986)
# Source text: This is a cell-based assay that evaluates apoptosis using high content imaging to evaluate activation of caspase-3/7 using the CellEvent Caspase 3/7 Green detection reagent in 384-well format.One of seven assay components measured from the CCTE_Harrill_HTTr_Apoptosis assay. This was part of a pilot experiment. This is a cell-based assay that evaluates apoptosis in MCF-7 cells cultured in phenol red-free DMEM + 10% charcoal-stripped fetal bovine serum. High content imaging is used to evaluate activation of caspase-3/7 using the CellEvent Caspase 3/7 Green detection reagent. Measurements are taken at 24 hours after chemical dosing in 384-well format.The assay component endpoint CCTE_Harrill_HTTr_Apoptosis_PRF_DMEM_24hr was analyzed with bidirectional fitting relation to DMSO as the negative control and baseline of activity. Using a type of viability reporter, gain-of-signal activity can be used to evaluate activation of caspase-3/7 using the CellEvent Caspase 3/7 Green detection reagent to understand changes in apoptosis. To generalize the intended target to other relatable targets, this assay endpoint is annotated to cell cycle, where the subfamily is apoptosis.
# as §2
# [9] = TOX21_TR_RXR_BLA_Antagonist_Followup_viability: Viability Assessment in the Tox21 Thyroid Hormone Receptor beta Retinoid X Receptor alpha (RXRa) Antagonism Beta-lactamase (BLA) Follow-Up Assay (AID 2283979; active = hit-call score of the fitted dose curve at least 0.9, where 1 is the maximum)
# Outline: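 RXRa-bla HEK293T cells (2,500/well, phenol red-free DMEM, 2% charcoal-stripped FBS) were attached 5 h, then exposed to compounds at 11 concentrations in triplicate for 16 h at 37C. Viability measured by CellTiter-Glo ATP luminescence, bidirectional fitting versus DMSO.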
# DIO1 (gene 1733) = assay: CCTE_GLTED_hDIO1: CCTE's human Deiodinase 1 (DIO1) Inhibition Assay, Great Lakes Toxicology and Ecology Division (GLTED) Lab (AID 2283987; active = hit-call score of the fitted dose curve at least 0.9, where 1 is the maximum;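 also: isolated human DIO1 enzyme in a cell-free setup rather than cells; enzyme activity read as free iodide liberated from substrate via Sandell-Kolthoff colorimetry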)
# Outline: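 Steps: human DIO1 enzyme plus test chemical, 3 h incubation; free iodide then quantified in a second Sandell-Kolthoff step by absorbance. DMSO served as negative control and baseline.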
smiles,measurement,setting,value
CC(C)C(=O)Nc1ccc([N+](=O)[O-])c(C(F)(F)F)c1,outcome,[1],inactive
same,outcome,[2],inactive
same,outcome,[3],inactive
same,outcome,[4],inactive
same,outcome,[5],inactive
same,outcome,[6],inactive
same,outcome,[7],inactive
same,outcome,[8],inactive
Cc1nccn1-c1ccc(Sc2cccc(C3(C(N)=O)CCOCC3)c2)cc1,outcome,[9],inactive
CCCCCCCCCCCCCCCCOS(=O)(=O)O,AC50,DIO1 (gene 1733),44.5 µM (active)
FC(F)C(F)(F)COCC1CO1 (stereo unspecified),AC50,DIO1 (gene 1733),19.8 µM (active)
